# Tested on: LXRa:RXRa (NR concentration 270 nM, RXRa partner concentration 90 nM)
# Test: PBM binding z-score (relative to random genomic background probes); higher = stronger binding; sequences stand for … in GC…GCGATTGACAGCGTAGAATGAAGG
# Method in brief: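 The probes on custom Agilent 4×180K protein-binding microarrays were double-stranded, with 34-nt variable regions bearing direct-repeat seeds, single-nucleotide variants, half-site ablations and random human genomic background sequences. Incubation lasted 1 h with ligand-free nuclear receptor dimers in PBS pH 7.4, 2% milk, 0.02% Triton X-100, 1 mM DTT, 0.2 mg/mL BSA and 0.4 mg/ml salmon testes DNA. Antibodies against each partner (one per run) detected bound dimers, and fluorescence scans were regression-normalized. Binding z-scores take the random background probes as reference.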
row,Sequence,PBM binding z-score
1,CCACGGAGGACAGAAGGTCAGAGCTGTCCGCTTT,1.72
2,ATCTCGAGGTAAAGTTCAGTGAAAGATCGATAGA,1.92
3,CCAGACAGGTGTAAGGTAACTCAGTCTGGTACGC,-0.35
4,CGAACTAGGTCATCCAGGACAGTGTATACATTGA,2.66
5,CGAACTAGGTCATCCAGGGCAGTGAATACATTGA,3.06
6,GCTTTCGGGTCAAAGGTTATAGCATGAATAGAAT,5.74
7,GCGACTGGGGTAAAGCAGGTTACCATAAGGTTGG,0.949
8,AGAATGAGGTTATGAAGATCAGGGAATTGCGGTC,1.53
9,GGAACGAGGGAAAAGTTGATAGCATCTGTCGACG,-0.349
10,ATATGTAGGTTAGCTGGGTTCATTCAGACTAGGC,4.53
11,AGAATGAGGTTATAAGTAGATCAGGGAAGAAAGT,1.59
12,TCTAGCAGGCCAAAGGGTCACTCAAGAGGTACGG,2.67
13,GCGACTGGGGCAAAGCAAGTTACCATAAGGTTGG,-0.224
14,GTACCAAGGTGAATAGGACGTTGATGAGTAGGCG,-0.214
15,TCAAGTAGGTTACCAATGGGGCATTCAGCTTTCT,1.6
16,TCATATAGGTACTACAGGTGAAAGTCGGCATCTA,1.92
17,TCATATAAGTAAACAGGTGAAAGTCCGTAAGTTA,1.25
18,TCATGTAGGTAAATGCTAGGTGAAAGTCCGATCT,0.46
19,CCTTACGGGTCACGAGGTTATAGGACGACGAGCG,4.66
20,ATATCAAGGTGATCGTGAGGTCGTTGATACTAAC,1.33
21,TAGCCTAGGTCATGCGGGCCACTATAGTGTCGGC,3.36
22,GTACCAAGGTGAAGAGGTCGTTGATGAGTAGGCG,1.32
